We go through 88 molecules from PubChem BioAssay AID493087 (The Scripps Research Institute Molecular Screening Center, 2011).

Molecules are shown by their SMILES. Out of some 340,000 compounds screened, about 240 (0.071%) were called active. The list comes from a sample in which actives are over-represented; it also holds similar structures and randomly drawn compounds. A number with no mark means an inactive call.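 The calls were made as follows: active = activation above the mean of all tested compounds plus 3 SD, set per screening campaign (cut at about 17% in these data); inactive = the rest.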

Sequence of Insulin-degrading enzyme (Homo sapiens) (P14735 whole entry, looked up): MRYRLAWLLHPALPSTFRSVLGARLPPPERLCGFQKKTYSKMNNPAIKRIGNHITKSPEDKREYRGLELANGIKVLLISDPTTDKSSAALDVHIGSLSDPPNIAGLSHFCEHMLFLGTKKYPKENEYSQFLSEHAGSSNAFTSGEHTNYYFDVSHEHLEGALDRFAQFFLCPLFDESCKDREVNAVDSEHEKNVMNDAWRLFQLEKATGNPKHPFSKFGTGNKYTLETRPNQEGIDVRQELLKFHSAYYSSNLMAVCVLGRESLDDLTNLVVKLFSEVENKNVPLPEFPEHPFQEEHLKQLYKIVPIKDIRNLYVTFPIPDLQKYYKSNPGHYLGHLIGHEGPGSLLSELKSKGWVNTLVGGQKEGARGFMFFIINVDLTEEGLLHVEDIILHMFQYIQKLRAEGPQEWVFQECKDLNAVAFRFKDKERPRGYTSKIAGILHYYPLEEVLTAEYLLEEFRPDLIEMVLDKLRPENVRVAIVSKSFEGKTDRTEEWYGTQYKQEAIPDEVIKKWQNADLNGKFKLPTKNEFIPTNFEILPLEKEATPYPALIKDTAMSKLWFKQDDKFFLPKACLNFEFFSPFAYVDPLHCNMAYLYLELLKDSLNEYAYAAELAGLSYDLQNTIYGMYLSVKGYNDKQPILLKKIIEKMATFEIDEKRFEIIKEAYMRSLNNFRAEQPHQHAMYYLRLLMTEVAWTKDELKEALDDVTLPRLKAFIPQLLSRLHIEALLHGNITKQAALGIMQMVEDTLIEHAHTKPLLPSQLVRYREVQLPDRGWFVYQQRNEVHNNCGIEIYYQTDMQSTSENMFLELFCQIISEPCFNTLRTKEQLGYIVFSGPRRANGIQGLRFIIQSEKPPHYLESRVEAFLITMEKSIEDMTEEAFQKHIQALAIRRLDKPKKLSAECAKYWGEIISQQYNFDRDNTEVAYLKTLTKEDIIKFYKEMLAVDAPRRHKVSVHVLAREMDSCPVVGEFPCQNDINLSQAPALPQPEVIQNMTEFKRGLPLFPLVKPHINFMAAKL

This experiment addresses Insulin-degrading enzyme (Homo sapiens) (UniProt P14735). The experiment is described as follows: enhanced cellular IDE Abeta cleavage – fluorescence polarization, HEK cells, FAbeta-B substrate, primary screen (AID 493087). Conditions: at 5.96 µM, active compounds read high, 0% vehicle, 100% cell-free pure enzyme wells. A general note: Polarisation of emitted light reports the rotation of a fluorescent probe.
For `O=C(CCC(=O)N1CCN(S(=O)(=O)c2ccc(Cl)cc2)CC1)NCc1cccc(C(F)(F)F)c1`, the activation was 2.14%.
To `CCOC(=O)/C=C/c1ccc(C(F)(F)F)cc1S(=O)(=O)NC(C)(C)C` belongs -1.81%; to `O=C1CCC[C@@H]2CC(N3CCCCC3)C[C@@H]3CCN1[C@H]23` (stereo partly drawn), 3.58%.
The figure for `Brc1ccccc1C1Nc2cccc3cccc(c23)N1` is 8.61%; for `Cn1c2c(c(=O)n(C)c1=O)[C@@H]1c3c(ccc4ccccc34)OC[C@@H]1CO2` it is 9.31%.
To `O=C(N/C(=C\c1ccc(F)cc1)C(=O)N1CCCCCC1)c1ccccc1` belongs 5.73%; to `O=C(Nc1cc2c3c(c1)C1CCCC1CN3CC1CCCC21)c1ccc([N+](=O)[O-])cc1` (stereo not drawn), 1.32%; to `NS(=O)(=O)c1ccc(NC2=CC(c3ccc(F)cc3)N(c3ccc(S(N)(=O)=O)cc3)C2=O)cc1` (stereo not drawn), 1.07%.
`COC(=O)c1sc2[nH]c(=S)n(N)c(=O)c2c1C`: the activation was 3.84%.
The figure for `COc1cc(Cl)cc(C2NC(=O)NC(C)=C2C(=O)NCc2ccccc2)c1O` (stereo not drawn) is -1.41%.
On to `Cn1c(=O)c2cc(S(=O)(=O)NCCC(=O)Nc3ccc(F)cc3F)ccc2n(C)c1=O`, for which the activation was 5.29%.
The figure for `CN(C)C(=O)c1cc(Br)ccc1Cl` is 7.04%.
The figure for `CCCN(CC(=O)Nc1ccc(C(N)=O)cc1)CC(=O)Nc1ccccc1C` is 0.5%; for `CCOc1ccc(CCNC(=O)COC(=O)C2CCN(S(=O)(=O)c3ccccc3)CC2)cc1OCC` it is 2.21%.
The figure for `O=c1c([N+](=O)[O-])cccn1Cc1ccc(F)cc1Cl` is -1.28%; for `Cc1ccc(NC(=O)C(c2ccccc2)N2CCN(C(=O)c3ccco3)CC2)cc1` (stereo not drawn) it is 0.44%.
On to `Cc1ccc(C(c2nnnn2CS(=O)(=O)c2ccc(C)cc2)N2CCC(C)CC2)cc1` (stereo not drawn), for which the activation was 6.3%.
For `C#CCOCCOCCOCCNc1nc(N2CCN(C(=O)Cn3cc(CCO)nn3)CC2)nc(N2CCN(C(=O)Cn3cc(CCCN=C(N)N)nn3)CC2)n1`, the activation was -2.84%.
The figure for `C#CCOCCOCCOCCNc1nc(N2CCN(C(=O)[C@H](CCCCN)n3cc(CCC(=O)O)nn3)CC2)nc(N2CCN(C(=O)[C@H](CCCCN)n3cc(CC(C)O)nn3)CC2)n1` (stereo partly drawn) is -4.23%.
In the case of `Cc1ccc(-c2nc(COC(=O)c3c(C)noc3C)cs2)cc1`, the activation is -2.15%.
Regarding `CCOC(=O)C1(CCOc2ccccc2)CCN(Cc2cc(OC)c(O)cc2Cl)CC1`, the activation was 2.9%.
To `CCc1nccn1S(=O)(=O)c1cccc([N+](=O)[O-])c1` belongs 6.7%.
To `CCOCc1c(C(=O)N2CCN(Cc3ccc(Br)s3)CC2)oc2ccccc12` belongs 7.28%.
The figure for `Cc1noc(C)c1C(=O)OC(C)C(=O)Nc1ccc2c(c1)OCO2` (stereo not drawn) is 0.42%; for `O=C(C1Cc2ccccc2CN1C(=O)c1ccco1)N1CCN(c2ccccc2)CC1` (stereo not drawn) it is 4.46%.
On to `CCCC(C)C(=O)OCC(=O)Nc1c(Br)cc(C)cc1Br` (stereo not drawn), for which the activation was 4.33%.
The figure for `O=C1OCC2=C1C(c1ccccc1)CC(=O)N2c1cccc(F)c1` (stereo not drawn) is 2.91%; for `CC1CC(C)CN(CCCNC(=O)c2csc3c2CCCCC3)C1` (stereo not drawn) it is 0.64%.
Turning to `N#Cc1ccccc1NC(=O)COc1c(Br)cc(Br)c2cccnc12`, the activation was -2.72%.
The figure for `CC(C)(C)c1nnc2sc(SCC(O)=C(C#N)c3nc4ccccc4[nH]3)nn2c1=O` is -2.57%; for `Cc1c(CN2CCC(CO)(CCOc3ccccc3)CC2)[nH]c2ccc(Cl)cc12` it is 24.6% (active).
Take `Cc1ccc(CNC(=O)C2CCN(S(=O)(=O)c3ccc4nc5c(c(C(=O)O)c4c3)CC(C)CC5)CC2)cc1` (stereo not drawn): the activation is -1.27%.
The figure for `CCC(=O)Nc1cccc(C2=NOC3(C2)C[C@@H](C(N)=O)N(C(=O)c2cc([N+](=O)[O-])cc([N+](=O)[O-])c2C)C3)c1` (stereo partly drawn) is 5.78%.
The figure for `CC1=C(C)CC(C(=O)NNC(=O)c2csc3c2CCC(C(C)(C)C)C3)C(C(=O)O)C1` (stereo not drawn) is 4.06%; for `Cc1ccccc1OC/C(O)=C(\C#N)c1nc2ccccc2[nH]1` it is 22.2% (active).
Turning to `CC(C)(C)C1C/C(=C/c2ccco2)C(=O)/C(=C/c2ccco2)C1` (stereo not drawn), the activation is -0.63%.
The figure for `Cc1ccccc1CSCCNC(=O)c1ccc(N(C)S(=O)(=O)c2ccccc2)cc1` is 1.48%; for `C#CCOCCOCCOCCNc1nc(N2CCN(C(=O)CCCCCCCCCCNC(=O)[C@H](CCCCN)n3cc(C)nn3)CC2)nc(N2CCN(C(=O)CCCCCCCCCCNC(=O)[C@H](CO)n3cc(CCCSC)nn3)CC2)n1` it is 29.3% (active); for `CCOc1ccc(S(=O)(=O)N2CCCCCC2)c2ccccc12` it is 7.79%.
The figure for `COC(=O)COc1ccc2c(=O)c(Oc3ccccc3Br)coc2c1` is 1.55%; for `COc1ccc(CCNC(=O)CCNS(=O)(=O)c2cc(Br)cnc2N)cc1OC` it is 3.78%; for `C=CCNC(=S)/N=c1/ccccn1Cc1ccccc1` it is 4.17%.
The figure for `C#CCOCCOCCOCCNc1nc(N2CCN(C(=O)CCCCCCCCCCNC(=O)[C@H]([C@@H](C)CC)n3cc(CCCCN=C(N)N)nn3)CC2)nc(N2CCN(C(=O)CCCCCCCCCCNC(=O)[C@H](CO)n3cc(CCCSC)nn3)CC2)n1` is 58% (active); for `O=C(CSc1ncnc2sccc12)NC1CCS(=O)(=O)C1` (stereo not drawn) it is 6.28%.
For the molecule `CC(=O)c1cccc(-n2nnnc2SCC(=O)NNC(=O)C2CCCCC2)c1`, the activation is 6.48%.
To `O=C(CN1CCN(c2cccc(Cl)c2)CC1)Nc1ccc(S(=O)(=O)N2CCOCC2)cc1` belongs -1.02%.
To `CN1CCN(C(=O)C(=O)c2cn(CC(=O)N3CCCC3)c3ccccc23)CC1` belongs 0.5%; to `COC(=O)C1=CN(Cc2ccc(OC)cc2)C=C(C(=O)OC)C1c1ccc(O)c(OC)c1`, 5.83%.
To `O=C(NCCc1ccc(F)cc1)c1ccc2nccnc2c1` belongs -0.11%.
On to `C#CCOCCOCCOCCNc1nc(N2CCN(C(=O)Cn3cc(CCCCN)nn3)CC2)nc(N2CCN(C(=O)[C@H](CCCCN)n3cc(CCC(=O)O)nn3)CC2)n1`, for which the activation was -2.39%.
As for `Fc1cccc(CSc2nnc3ccc(-c4ccncc4)nn23)c1`, the activation is 11%.
To `NC(=O)c1ccc(NC(=O)COC(=O)c2c3c(nc4ccccc24)/C(=C\c2ccc4c(c2)OCO4)CCC3)cc1` belongs 39.3% (active); to `NC(=O)COC(=O)c1ccc2c(c1)C(=O)N(Cc1ccco1)C2=O`, 1.77%; to `Cc1ccc(S(=O)(=O)N2C[C@@H]3CCCC[C@@H]3[C@@H](C)[C@H]2c2cn(Cc3ccccc3)c3ccc(F)cc23)cc1`, 0.65%.
The figure for `C=CCn1c(=O)c(C(=O)NCc2ccc3c(c2)OCO3)c(O)c2ccccc21` is 3.17%.
As to `C=CCOC(=O)C1=C[C@H](c2ccc(Br)cc2)C[C@H](OCCCCO)O1`, the activation was -1.17%.
In the case of `CN(Cc1cccs1)C(=O)CN1C(=O)c2ccccc2S1(=O)=O`, the activation was 0.93%.
The figure for `CC1=C/C(=N\OS(=O)(=O)c2ccccc2)C=CC1=O` is -10.8%; for `Cc1cccc(NC(=O)c2cccc(C(=O)Nc3cccc(C)c3C)n2)c1C` it is -1.85%.
Take `C#CCOCCOCCOCCNc1nc(N2CCN(C(=O)[C@H](CCCN=C(N)N)n3cc(C(N)[C@@H](C)CC)nn3)CC2)nc(N2CCN(C(=O)[C@H](CO)n3cc([C@@H](N)C(C)C)nn3)CC2)n1` (stereo partly drawn): the activation was -0.94%.
To `CCOC(=O)C1(CC2CCCCO2)CCN(Cc2nc(-c3cccs3)oc2C)CC1` (stereo not drawn) belongs -1.12%.
To `OC(COc1ccccc1)CN1CCN(c2cccc(Cl)c2)CC1` (stereo not drawn) belongs 5.12%; to `O=S(=O)(/C=C/c1ccccc1)NCCc1ccccn1`, 2.29%; to `CCOC(=O)N1CCN(Cc2nc3ccc([N+](=O)[O-])cc3c(=O)n2-c2cccc(OC)c2)CC1`, 1.47%.
The figure for `COCCNC(=O)COc1ccccc1C` is 3.83%; for `COc1ccc2c(c1)c(=Cc1ccc(N(C)C)cc1)c1cc(-c3ccccc3)[n+](C)n12` it is -19.1%.
For `COc1ccc(C(=O)CN2C(=O)NC(C)(c3ccc(C)cc3)C2=O)cc1OC` (stereo not drawn), the activation is -1.44%.
On to `CCOC(=O)C1CCCN(C(=O)c2ccc(CS(=O)(=O)c3ccc(Br)cc3)o2)C1` (stereo not drawn), for which the activation was -1.91%.
`CCN1CCN(C2CCCCC2NS(=O)(=O)c2ccc(Cl)cc2)CC1` (stereo not drawn): the activation was 5.06%.
`Cc1cc(=O)oc(C)c1C(=O)NCCN(C)Cc1ccccc1`: the activation was -4.58%.
The figure for `Cn1c(N)c(C(=O)COC(=O)/C=C/c2cccc(C(F)(F)F)c2)c(=O)n(C)c1=O` is 4.24%; for `COc1ccc(S(=O)(=O)c2c[nH]c(=S)[nH]c2=O)cc1Cl` it is -1.33%; for `C#CCOCCOCCOCCNc1nc(N2CCN(C(=O)[C@H](CCC(=O)O)n3cc(CN)nn3)CC2)nc(N2CCN(C(=O)[C@H](CCC(=O)O)n3cc(CN)nn3)CC2)n1` it is 1.77%.
To `Cc1cccc(N2CCN(C(=O)c3cc4c(=O)[nH]c5ccccc5c4n3C)CC2)c1C` belongs 0.68%; to `Cc1cc(C)cc(NC(=O)NC2CCCCCCC2)c1`, 0.99%; to `CCCC[C@@H]1CN=C(N)N1CCc1cc(C(F)(F)F)cc(C(F)(F)F)c1`, 5.76%.
The figure for `O=C(COC(=O)c1ccncc1)Nc1ccc2c(c1)OCO2` is 3.58%; for `N#C/C(=C/c1cccc([N+](=O)[O-])c1)c1nnc2n1CCCCC2` it is 1.53%; for `CSc1nnnn1-c1c(C)cc(C)cc1C` it is -3%.
Consider `Cc1cc2oc(C(=O)Nc3c(C)n(C)n(-c4ccccc4)c3=O)c(C)c2cc1Cl`, for which the activation was 1.29%.
To `CC1CCN(C(=O)CCNC(=O)c2ccccc2)CC1` belongs 4.37%.
The figure for `O=C1/C(=C\c2ccc(O)cc2)CCC1CNc1ccc(Cl)cc1` (stereo not drawn) is -1.61%.
The figure for `Oc1ccc(-c2nc3ccccc3nc2-c2ccc(O)cc2O)c(O)c1` is 3.04%.
In the case of `C#CCOCCOCCOCCNc1nc(N2CCN(C(=O)CCCCCCCCCCNC(=O)Cn3cc(CCCCCN)nn3)CC2)nc(N2CCN(C(=O)CCCCCCCCCCNC(=O)[C@H](CO)n3cc(CCCSC)nn3)CC2)n1`, the activation was 32.6% (active).
To `COC1C(CO)OC(n2cnc3c(=S)nc(N)[nH]c32)C1O` (stereo not drawn) belongs -9.08%.
The figure for `S=C1Nc2cc(Cl)ccc2Sc2ccccc21` is 0.11%; for `Cc1ccc(-c2nn(C(C)(C)C)c3ncnc(N)c23)cc1` it is 2.32%; for `COc1ccc(-c2oc3ncn(Cc4ccco4)c(=N)c3c2-c2ccc(OC)cc2)cc1` it is 5.41%.
